Active and inactive are the calls of the source. Unless noted, no rule for the calls is given here.
Columns and labels:
[1] = resazurin metabolic signal in HepG2 cells – cell-based, resazurin fluorescence, 24 h, PK04 Diversity Set, profiling panel (AID 1172); settings: HepG2 viability, higher = more signal
[2] = budding yeast growth changes without added modifier – OD600, strain BY4716, 24 h, basal condition, primary screen (AID 1173); settings: S. cerevisiae BY4716 growth, OD600, 24 h; higher = more signal, called active from +8 up or from −8 down
[3] = viability profiling in MM1S myeloma cells – cell-based, resazurin fluorescence, basal, 24 h, PK04 Diversity Set, profiling panel (AID 1174); settings: higher = more signal, called active from +8 up or from −8 down;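 also: MM1S multiple myeloma cell line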
[4] = target: Dihydroorotate dehydrogenase (quinone), mitochondrial (Plasmodium falciparum (isolate 3D7)) (UniProt Q08210); test: inhibition of P. falciparum DHODH – biochemical, C-terminal His tag, absorbance 600 nm, primary screen (AID 1175); settings: PfDHODH enzyme, DCIP absorbance 600 nm; higher = more signal, called active from +8 up or from −8 down;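 also: recombinant parasite enzyme with a five histidine tag at its C terminus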
[5] = inhibition of PAO1 biofilm formation – strain PAO1, LB-PBS medium, absorbance 600 nm, primary screen (AID 1176); settings: P. aeruginosa PAO1 growth/biofilm, A600, 12 h; higher = more signal
[6] = growth modulation of vineyard yeast isolate – strain RM11-1a, OD600, basal, 24 h, primary screen (AID 1177);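 also: cultures grown under basal conditions with no added stressor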; settings: S. cerevisiae RM11-1a growth, OD600, 24 h; higher = more signal, called active from +8 up or from −8 down
[7] = growth of efflux-deficient E. coli DRC39 – strain DRC39, OD650, 24 h, E. coli filamentation inducers, primary screen (AID 1178);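 also: growth measured as culture turbidity by optical density at 650 nm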; settings: E. coli DRC39 acrAB, higher = more signal, called active from +8 up or from −8 down
[8] = growth of efflux-deficient E. coli DRC39 – strain DRC39, OD650, 48 h, E. coli filamentation inducers, primary screen (AID 1179);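 also: screen aims at cell division blockers that make cells filament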; settings: E. coli DRC39 delta-acrAB growth, higher = more signal, called active from +8 up or from −8 down
[9] = viability profiling in RPMI8226 myeloma cells – cell-based, resazurin fluorescence, basal, 24 h, PK04 Diversity Set, profiling panel (AID 1180); settings: higher = more signal;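 also: RPMI8826 multiple myeloma cell line at 5000 cells per well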
[10] = target: E3 ubiquitin-protein ligase XIAP (Homo sapiens) (UniProt P98170); test: small molecules binding XIAP protein – biophysical, small-molecule microarray, fluorescence 635 nm, primary screen (AID 1181); settings: higher = more signal;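 also: score merges 667 nm emission and signal to noise over triplicate slides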
[11] = test system: XIP peptide (Xip251-270) binding; test: XIP fragment 251-270 binding compounds – biochemical, small-molecule microarray, fluorescence 635/667 nm, 0.1 µg/mL protein, primary screen (AID 1182); settings: fluorescent protein binding, 635 nm, higher = more signal, called active from +8 up or from −8 down
XIP peptide (Xip251-270) = test: compounds binding XIP fragment 251-270 – biochemical, small-molecule microarray, fluorescence 635/667 nm, 0.5 µg/mL protein, primary screen (AID 1183); settings: fluorescence 635 nm, higher = more signal
[12] = blood-stage malaria parasite viability loss – strain 3D7, DAPI fluorescence, 100 nL, primary screen (AID 1184);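 also: parasites grown inside human red blood cells in medium with human serum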; settings: P. falciparum 3D7 growth, 3 d, higher = more signal
[13] = target: Homeobox protein Hox-A13 (Mus musculus) (UniProt Q62424); test: disruptors of Hoxa13 oligonucleotide interaction – biochemical, fluorescence polarization, labeled oligonucleotide, primary screen (AID 1185); settings: Hoxa13:DNA binding, 15 min, higher = more signal, called active from +8 up or from −8 down
[14] = blockers of DNA damage checkpoint Chk1 activation – imaging, HeLa, hydroxyurea, phospho-Chk1 antibody, percent positive cells, primary screen (AID 1186); settings: hydroxyurea-induced phospho-Chk1 immunofluorescence imaging, higher = more signal
[15] = blockers of DNA damage checkpoint Chk1 activation – imaging, HeLa, hydroxyurea, phospho-Chk1 nuclear intensity, primary screen (AID 1187); settings: hydroxyurea-induced phospho-Chk1 immunofluorescence imaging, higher = more signal

Dihydroorotate dehydrogenase (quinone), mitochondrial (Plasmodium falciparum (isolate 3D7)), sequence (Q08210 whole entry, looked up): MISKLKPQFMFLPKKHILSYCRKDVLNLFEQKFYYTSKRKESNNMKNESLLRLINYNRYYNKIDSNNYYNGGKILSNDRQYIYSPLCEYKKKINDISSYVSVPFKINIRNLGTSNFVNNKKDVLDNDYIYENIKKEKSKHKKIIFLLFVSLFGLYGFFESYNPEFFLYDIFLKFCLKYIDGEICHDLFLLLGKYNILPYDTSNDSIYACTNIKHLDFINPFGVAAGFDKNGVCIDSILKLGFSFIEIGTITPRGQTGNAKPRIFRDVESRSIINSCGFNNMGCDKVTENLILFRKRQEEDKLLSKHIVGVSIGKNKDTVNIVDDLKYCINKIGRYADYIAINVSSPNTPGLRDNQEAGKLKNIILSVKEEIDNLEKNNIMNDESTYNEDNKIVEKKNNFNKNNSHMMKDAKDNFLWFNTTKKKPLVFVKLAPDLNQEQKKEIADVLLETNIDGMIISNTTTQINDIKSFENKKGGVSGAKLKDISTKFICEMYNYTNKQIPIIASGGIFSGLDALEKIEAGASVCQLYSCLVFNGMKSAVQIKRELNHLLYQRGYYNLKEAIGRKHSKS
Homeobox protein Hox-A13 (Mus musculus), sequence (Q62424 whole entry, looked up): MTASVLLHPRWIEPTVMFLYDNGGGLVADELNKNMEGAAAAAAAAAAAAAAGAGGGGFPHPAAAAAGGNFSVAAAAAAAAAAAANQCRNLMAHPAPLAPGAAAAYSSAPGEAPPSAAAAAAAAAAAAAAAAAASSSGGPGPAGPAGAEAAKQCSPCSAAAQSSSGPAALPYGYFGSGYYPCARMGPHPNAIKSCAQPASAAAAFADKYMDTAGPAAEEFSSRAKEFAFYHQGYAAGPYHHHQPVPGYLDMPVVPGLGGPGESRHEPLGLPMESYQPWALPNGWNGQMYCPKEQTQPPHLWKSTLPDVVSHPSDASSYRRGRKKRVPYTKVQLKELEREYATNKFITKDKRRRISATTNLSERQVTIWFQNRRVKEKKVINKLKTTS
E3 ubiquitin-protein ligase XIAP (Homo sapiens), sequence (P98170 whole entry, looked up, the tested form may be a part): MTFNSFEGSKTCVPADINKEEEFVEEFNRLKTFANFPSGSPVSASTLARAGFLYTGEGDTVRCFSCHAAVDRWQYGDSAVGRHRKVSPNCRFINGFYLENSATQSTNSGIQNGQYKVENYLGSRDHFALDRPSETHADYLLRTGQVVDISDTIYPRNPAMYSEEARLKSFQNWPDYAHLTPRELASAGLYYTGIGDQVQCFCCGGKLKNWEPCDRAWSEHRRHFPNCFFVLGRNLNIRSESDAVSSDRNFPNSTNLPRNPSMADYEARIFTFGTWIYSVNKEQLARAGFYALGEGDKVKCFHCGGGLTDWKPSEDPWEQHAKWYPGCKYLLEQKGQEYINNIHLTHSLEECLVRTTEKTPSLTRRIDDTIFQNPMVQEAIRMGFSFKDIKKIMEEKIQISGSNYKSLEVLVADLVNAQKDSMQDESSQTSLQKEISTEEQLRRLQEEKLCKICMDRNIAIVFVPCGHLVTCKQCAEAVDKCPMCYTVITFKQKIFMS

[N-]=[N+]=NCc1ccccc1C[C@]1(C(=O)NCC(O)CO)N=C(c2ccc(OCCCO)cc2)O[C@H]1c1ccccc1 (some centres undefined)
z-score [1]: -0.237
z-score [2]: -1.16 (inactive)
z-score [3]: -0.525 (inactive)
composite z-score [4]: 0.105 (inactive)
z-score [5]: 0.826 (inactive)
z-score [6]: 0.125 (inactive)
z-score [7]: -0.376 (inactive)
z-score [8]: -0.193 (inactive)
z-score [9]: -0.977
composite z-score [10]: 0.035
composite z-score [11]: 0.417 (inactive)
composite z-score (XIP peptide (Xip251-270)): -0.148
z-score [12]: -0.836
z-score [13]: -6.51 (inactive)
z-score [14]: 0.112 (inactive)
z-score [15]: 0.377 (inactive)

C=C/C=C/[C@H]1C(=C)CN([C@@H](Cc2ccccc2)C(=O)OC)[C@@H]1[C@H](O)Cc1ccccc1
z-score [1]: 0.28
z-score [2]: -1.91 (inactive)
z-score [3]: 0.883 (inactive)
composite z-score [4]: -1.09 (inactive)
z-score [5]: 0.531 (inactive)
z-score [6]: -0.609 (inactive)
z-score [7]: 0.701 (inactive)
z-score [8]: 0.595 (inactive)
z-score [9]: 0.73
composite z-score [10]: 0.643
composite z-score [11]: -0.245 (inactive)
composite z-score (XIP peptide (Xip251-270)): 0.497
z-score [12]: -1.2
z-score [13]: -1.43 (inactive)
z-score [14]: -0.0246 (inactive)
z-score [15]: -0.368 (inactive)

COc1ccc(C(=O)Nc2ccc(CN3C(=O)[C@@]4(O[C@@H](CC(=O)N5CCC[C@H]5CO)[C@H]([Si](C)(C)c5ccc(OC)cc5)[C@H]4C)c4ccccc43)cc2)cc1
z-score [1]: 0.294
z-score [2]: -0.871 (inactive)
z-score [3]: -0.675 (inactive)
composite z-score [4]: -6.57 (inactive)
z-score [5]: 1.58 (inactive)
z-score [6]: 0.515 (inactive)
z-score [7]: 1.28 (inactive)
z-score [8]: 1.26 (inactive)
z-score [9]: -0.677
composite z-score [10]: 0.0774
composite z-score [11]: 0.135 (inactive)
composite z-score (XIP peptide (Xip251-270)): 0.703
z-score [12]: -0.183
z-score [13]: -3.33 (inactive)
z-score [14]: -0.0567 (inactive)
z-score [15]: 0.829 (inactive)

COC(=O)C=C(CC(O)c1cccc(Cl)c1)OC (centres undefined)
z-score [1]: -0.0421
z-score [2]: -11.9 (active)
z-score [3]: 0.427 (inactive)
composite z-score [4]: -1 (inactive)
z-score [5]: -1.07 (inactive)
z-score [6]: -1.85 (inactive)
z-score [7]: -0.246 (inactive)
z-score [8]: 0.861 (inactive)
z-score [9]: -0.219
composite z-score [10]: -0.169
composite z-score [11]: 0.633 (inactive)
composite z-score (XIP peptide (Xip251-270)): 0.744
z-score [12]: -0.0951
z-score [13]: -1.42 (inactive)
z-score [14]: -1.22 (inactive)
z-score [15]: -1.18 (inactive)

CC(C)(C)OC(=O)CC[C@@]1(C(=O)NCC(O)CO)N=C(c2ccc(OCCCO)cc2)O[C@@H]1c1ccccc1N=[N+]=[N-] (some centres undefined)
z-score [1]: 0.486
z-score [2]: -0.69 (inactive)
z-score [3]: -1.26 (inactive)
composite z-score [4]: 0.536 (inactive)
z-score [5]: -0.127 (inactive)
z-score [6]: 0.151 (inactive)
z-score [7]: 0.4 (inactive)
z-score [8]: 1.65 (inactive)
z-score [9]: 0.576
composite z-score [10]: 0.201
composite z-score [11]: 1.01 (inactive)
composite z-score (XIP peptide (Xip251-270)): 0.795
z-score [12]: -1.86
z-score [13]: -4.43 (inactive)
z-score [14]: -0.436 (inactive)
z-score [15]: -0.65 (inactive)

CS(=O)(=O)CCOC(=O)C1=CC(CCCO)=CC(c2ccc(CN3CCCC3)cc2)N(Cc2cc3c(cc2Br)OCO3)C=C1C(=O)OCCS(C)(=O)=O (centres undefined)
z-score [1]: 0.0305
z-score [2]: -3.3 (inactive)
z-score [3]: 0.56 (inactive)
composite z-score [4]: -4.55 (inactive)
z-score [5]: -0.66 (inactive)
z-score [6]: 0.526 (inactive)
z-score [7]: 0.549 (inactive)
z-score [8]: 0.325 (inactive)
z-score [9]: 1.31
composite z-score [10]: -0.0773
composite z-score [11]: 0.597 (inactive)
composite z-score (XIP peptide (Xip251-270)): 0.732
z-score [12]: -2.66
z-score [13]: -0.776 (inactive)
z-score [14]: -1.45 (inactive)
z-score [15]: -0.549 (inactive)

CC1CC/C=C\[C@H]2OC34C=CCN(c5ccc(Cl)cc5)C(=O)[C@H]3N(CCO)C(=O)[C@]4(C)C2C(=O)O1 (some centres undefined)
z-score [1]: -0.349
z-score [2]: -0.152 (inactive)
z-score [3]: -1.13 (inactive)
composite z-score [4]: -0.0582 (inactive)
z-score [5]: 0.0962 (inactive)
z-score [6]: -0.245 (inactive)
z-score [7]: -0.135 (inactive)
z-score [8]: -0.672 (inactive)
z-score [9]: 0.102
composite z-score [10]: -0.0785
composite z-score [11]: 1.21 (inactive)
composite z-score (XIP peptide (Xip251-270)): 0.18
z-score [12]: -0.515
z-score [13]: -4.66 (inactive)
z-score [14]: -0.0711 (inactive)
z-score [15]: -0.271 (inactive)

C[C@@H]1ON(c2cccc(C(=O)OC(C)(C)C)c2)[C@H](c2ccc(Br)cc2)[C@H]1C(=O)N1C(=O)OC[C@H]1Cc1ccccc1
z-score [1]: 0.0192
z-score [2]: 0.724 (inactive)
z-score [3]: 0.433 (inactive)
composite z-score [4]: 1.17 (inactive)
z-score [5]: -0.295 (inactive)
z-score [6]: 0.872 (inactive)
z-score [7]: -0.741 (inactive)
z-score [8]: -0.472 (inactive)
z-score [9]: 1.25
composite z-score [10]: 0.127
composite z-score [11]: 0.543 (inactive)
composite z-score (XIP peptide (Xip251-270)): 0.615
z-score [12]: -0.829
z-score [13]: -0.923 (inactive)
z-score [14]: 0.0511 (inactive)
z-score [15]: 0.176 (inactive)

C=CCNC(=O)[C@H]1[C@@H]2C(=O)O[C@@H](c3ccccc3)[C@@H](c3ccccc3)N2[C@@H](c2ccc(O)cc2)[C@]12C(=O)N(C(=O)OCCOC)c1ccc(C#CCNC(N)=O)cc12
z-score [1]: -0.173
z-score [2]: 0.516 (inactive)
z-score [3]: 0.244 (inactive)
composite z-score [4]: 0.132 (inactive)
z-score [5]: 0.911 (inactive)
z-score [6]: 1.14 (inactive)
z-score [7]: 0.204 (inactive)
z-score [8]: -0.135 (inactive)
z-score [9]: -0.17
composite z-score [10]: -0.219
composite z-score [11]: 0.17 (inactive)
composite z-score (XIP peptide (Xip251-270)): 0.53
z-score [12]: 2.38
z-score [13]: -3.07 (inactive)
z-score [14]: -0.237 (inactive)
z-score [15]: -0.625 (inactive)
